Data published in PubChem BioAssay (NCATS).
Values without a mark were called inactive. Inconclusive results are not listed. The source made the active and inactive calls. The call rests on the fitted dose curve; in most records, active means well fitted curve in the direction sought with a large enough effect; inconclusive means small, poorly fitted or top-dose-only effect, or another doubt; inactive means no such curve, though single readings can be large; an effect the other way counts as inactive or inconclusive.

System: not listed separately
Assay: Primary fluorescence-based thiol-reactive (MSTI) qHTS assay for identification of artifact compounds. (AID 1845221); further: nearly all actives have a fitted effect of over 65% in size; further: potency means the concentration at half of the fitted maximal effect;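 on activity change, negative = thiol reactive: thiol-reactive compounds lower the probe fluorescence signal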
Conditions: MSTI thiol-reactivity probe, 1 h; series mostly up to 53.8 µM; activity change, negative = thiol reactive: at the top concentration
Summary of the method: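 First, 4 uM MSTI in 2% DMSO/PBS pH 7.4 was dispensed; next, compounds were added; then plates sat 1 h at room temperature without light. Finally, emission at 598 nm was recorded.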

Row | Structure (SMILES) | activity change, negative = thiol reactive | Potency
1 | Cc1cccc(Nc2cc(Cl)nc(SCC(=O)O)n2)c1C | 24.1% | –
2 | CC(=O)NC(Cc1ccccc1)C(=O)O (stereo not given) | – | 11.2 µM (active)
3 | O=C(CCCN1CCN(c2ccccn2)CC1)c1ccc(F)cc1 | 19.7% | –
4 | C[C@@H]1CN(c2c(F)c(F)c3c(=O)c(C(=O)O)cn(C4CC4)c3c2F)C[C@H](C)N1 | -0.316% [at 11.5 µM] | –
5 | CCOC(=O)[C@H](CCc1ccccc1)N[C@@H](C)C(=O)N1C(=O)N(C)C[C@H]1C(=O)O | 3.75% | –
6 | C[C@]12CC[C@@H]3c4ccc(O)cc4CC[C@H]3[C@@H]1CC[C@@H]2OC(=O)CCC1CCCC1 | 0.437% | –
7 | CCCCN1CCCC[C@H]1C(=O)Nc1c(C)cccc1C | -5.71% | –
8 | CC/C=C(\C(=O)N[C@@H]1C(=O)N2C(C(=O)OCOC(=O)C(C)(C)C)=C(COC(N)=O)CS[C@H]12)c1csc(N)n1 | 50.4% | –
9 | C[C@@H]1C[C@H]2[C@@H]3C[C@H](F)C4=CC(=O)C=C[C@]4(C)[C@@]3(F)[C@@H](O)C[C@]2(C)[C@@]1(O)C(=O)CO | 51.7% | –
10 | CC(C(O)c1ccc(O)cc1)N1CCC(Cc2ccccc2)CC1 (stereo not given) | 46.5% [at 25.6 µM] | –
11 | CC(C)c1c(C(=O)Nc2ccccc2)c(-c2ccccc2)c(-c2ccc(F)cc2)n1CC[C@@H](O)C[C@@H](O)CC(=O)O | 179% [at 25.6 µM] | –
12 | c1ccc(CN(CC2=NCCN2)c2ccccc2)cc1 | -2.62% | –
13 | CCOc1ccc2ccccc2c1C(=O)N[C@@H]1C(=O)N2[C@@H]1SC(C)(C)[C@@H]2C(=O)O | 78.5% | –
14 | CCN(CC)CCNC(=O)c1cc(Cl)c(N)cc1OC | -11.4% | –
15 | CN1CCOC(c2ccccc2)c2ccccc2C1 (stereo not given) | -9.37% | –
16 | OCC(O)CN1CCN(c2ccccc2)CC1 (stereo not given) | -0.603% | –
17 | CCCCOc1cc(C(=O)OCCN(CC)CC)ccc1N | -3.9% | –
18 | CC(C)(C)C(=O)C(Oc1ccc(Cl)cc1)n1ccnc1 (stereo not given) | 5.54% | –
19 | CCN(CC)C(=O)Nc1ccc(OCC(O)CNC(C)(C)C)c(C(C)=O)c1 (stereo not given) | -1.29% | –
20 | Nc1ccc(S(=O)(=O)Nc2nccs2)cc1 | -0.09% | –
21 | CS(=O)(=O)c1ccc([C@@H](O)[C@@H](CF)NC(=O)C(Cl)Cl)cc1 | -3.34% | –
22 | Cn1c(=O)c2c(ncn2CC2OCCO2)n(C)c1=O | -5.84% | –
23 | COc1ccc2[nH]c(S(=O)Cc3ncc(C)c(OC)c3C)nc2n1 (stereo not given) | -19.8% | –
24 | COc1ccc2c(c1)C(=O)N(CCc1ccc(S(=O)(=O)NC(=O)NC3CCCCC3)cc1)C(=O)C2(C)C | 141% | –
25 | O=c1[nH]cnc2c1ncn2[C@@H]1O[C@H](CO)[C@@H](O)[C@H]1O | -7.79% | –

System: Nanoluciferase (engineered Oplophorus gracilirostris luciferase)
Assay: Primary Nanoluciferase (NLuc) qHTS assay for identification of artifact compounds. (AID 1845222);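 further: 0% = DMSO and -100% = no enzyme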
Conditions: NLuc-conditioned medium, Nano-Glo luminescence, 5 min; series mostly up to 54.1 µM; activity, negative = inhibition: at the top concentration
Summary of the method: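 Luminescence from secreted NLuc (filtered, 1:55-diluted S16 cell medium) read 5 min after Nano-Glo substrate; compounds preincubated 15 min, RT. Hill fits of inhibition normalized to DMSO and no-enzyme.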

Row | Structure (SMILES) | activity, negative = inhibition
26 | CCOC(CN1CCN(CC(C)C(=O)c2ccccc2)CC1)c1ccccc1 (stereo not given) | -10.4%
27 | CC(=O)NC(Cc1ccccc1)C(=O)O (stereo not given) | -9.54% [at 86.2 µM]
28 | O=C(CCCN1CCN(c2ccccn2)CC1)c1ccc(F)cc1 | 0%
29 | C[C@@H]1CN(c2c(F)c(F)c3c(=O)c(C(=O)O)cn(C4CC4)c3c2F)C[C@H](C)N1 | 4.03% [at 11.6 µM]
30 | CCOC(=O)[C@H](CCc1ccccc1)N[C@@H](C)C(=O)N1C(=O)N(C)C[C@H]1C(=O)O | 1.54%
31 | C[C@]12CC[C@@H]3c4ccc(O)cc4CC[C@H]3[C@@H]1CC[C@@H]2OC(=O)CCC1CCCC1 | 0%
32 | CCCCN1CCCC[C@H]1C(=O)Nc1c(C)cccc1C | 0%
33 | CC/C=C(\C(=O)N[C@@H]1C(=O)N2C(C(=O)OCOC(=O)C(C)(C)C)=C(COC(N)=O)CS[C@H]12)c1csc(N)n1 | -3.88%
34 | C[C@@H]1C[C@H]2[C@@H]3C[C@H](F)C4=CC(=O)C=C[C@]4(C)[C@@]3(F)[C@@H](O)C[C@]2(C)[C@@]1(O)C(=O)CO | -4.34%
35 | CC(C(O)c1ccc(O)cc1)N1CCC(Cc2ccccc2)CC1 (stereo not given) | 1.37% [at 25.7 µM]
36 | CC(C)c1c(C(=O)Nc2ccccc2)c(-c2ccccc2)c(-c2ccc(F)cc2)n1CC[C@@H](O)C[C@@H](O)CC(=O)O | -0.668% [at 25.7 µM]
37 | c1ccc(CN(CC2=NCCN2)c2ccccc2)cc1 | 0%
38 | CCOc1ccc2ccccc2c1C(=O)N[C@@H]1C(=O)N2[C@@H]1SC(C)(C)[C@@H]2C(=O)O | -0.466%
39 | CCN(CC)CCNC(=O)c1cc(Cl)c(N)cc1OC | 3.25%
40 | CN1CCOC(c2ccccc2)c2ccccc2C1 (stereo not given) | 0%
41 | OCC(O)CN1CCN(c2ccccc2)CC1 (stereo not given) | 2.42%
42 | CCCCOc1cc(C(=O)OCCN(CC)CC)ccc1N | -1.64%
43 | CC(C)(C)C(=O)C(Oc1ccc(Cl)cc1)n1ccnc1 (stereo not given) | -7.23%
44 | CCN(CC)C(=O)Nc1ccc(OCC(O)CNC(C)(C)C)c(C(C)=O)c1 (stereo not given) | -1.59%
45 | Nc1ccc(S(=O)(=O)Nc2nccs2)cc1 | -2.14%
46 | CS(=O)(=O)c1ccc([C@@H](O)[C@@H](CF)NC(=O)C(Cl)Cl)cc1 | 2.91%
47 | Cn1c(=O)c2c(ncn2CC2OCCO2)n(C)c1=O | 1.43%
48 | COc1ccc2[nH]c(S(=O)Cc3ncc(C)c(OC)c3C)nc2n1 (stereo not given) | -25%
49 | COc1ccc2c(c1)C(=O)N(CCc1ccc(S(=O)(=O)NC(=O)NC3CCCCC3)cc1)C(=O)C2(C)C | -21.2%
50 | O=c1[nH]cnc2c1ncn2[C@@H]1O[C@H](CO)[C@@H](O)[C@H]1O | 2.7%
